Tested on: T1, JNK3
T1 construct: gene MAPK10
Details: concentration: 1 μM,replicates: in singlicate; n = 1
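Further: KINOMEscan kinase panel screen.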

Row | SMILES | %Inh
1 | Cn1ccc2ncnc(Oc3ccc(NC(=O)Nc4cc(C(C)(C)C)on4)c(Cl)c3)c21 | 7%
2 | COC(=O)c1cccc(NC(=O)NC2CCN(c3ccnc(Nc4cc(OC)c(OC)c(OC)c4)n3)C2)c1 (stereo not drawn) [GSK1379767] | 28%
3 | O=C(Nc1ccccc1)c1cccc(Oc2ccc3nccn3n2)c1 | 6%

Tested on: KIT-autoinhibited
Details: concentration: 1 μM,replicates: in singlicate; n = 1

Row | SMILES | %Inh
4 | Cn1ccc2ncnc(Oc3ccc(NC(=O)Nc4cnn(C(C)(C)C)c4)c(Cl)c3)c21 | 35%
5 | COc1cc2ncn(-c3cc(OCC4CCCCC4)c(C(N)=O)s3)c2cc1OC [GSK204559] | 0%
6 | COc1cccc(CNC(=O)NC2CCN(c3ccnc(Nc4cc(OC)c(OC)c(OC)c4)n3)C2)c1 (stereo not drawn) [GSK1379765] | 0%
7 | Cn1ccc2ncnc(Oc3ccc(NC(=O)Nc4cccc(C(F)(F)F)c4)c(F)c3)c21 | 75%
8 | CNC(=O)c1ccccc1Nc1nc(Nc2cccc(CS(C)(=O)=O)c2)ncc1C.O=CO [GSK1520489] | 62%
9 | C[C@@H](Oc1cc(-n2cnc3cc(-c4cnn(C)c4)ccc32)sc1C(N)=O)c1ccccc1Cl [GSK580432] | 0%
10 | COc1cc(Nc2nccc(N3CCC(NC(=O)c4cccc(C#N)c4)C3)n2)cc(OC)c1OC (stereo not drawn) [GSK1379751] | 0%
11 | Cc1ccn2nc(-c3ccc(F)cc3)c(-c3ccncc3)c2c1.Cl [GW457859] | 0%
12 | CN1CCN(CCNc2nc3cc(Oc4ccc(NC(=O)Nc5cc(C(F)(F)F)ccc5F)cc4)ccc3[nH]2)CC1.Cl.Cl [GW768504] | 4%
